PubChem BioAssay (EPA / NIEHS)
Inconclusive results are not listed. The source made the active and inactive calls. The calls were made as follows: active = hit-call score of the fitted dose curve at least 0.9, where 1 is the maximum; inconclusive = response in the unintended direction; inactive = score below 0.9.

Test: ACEA_AR_agonist_AUC_viability: ACEA Biosciences xCELLigence Real-Time Cell Analysis on Androgen Receptor Agonism for Viability (AID 2283775);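 as to AC50: viability read 80 hours after compound addition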
How it was run: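 Viability endpoint from xCELLigence impedance in 22Rv1 prostate cells at 80 h. Eight-point series, 100 uM maximum final.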

Q: Which outcome does the source give for `Cl/C=C\C[N+]12CN3CN(CN(C3)C1)C2` here?
A: inactive

Q: For `OCc1ccco1`, which outcome is on record?
A: inactive

Q: With `CCC[CH2][Sn]([Cl])([Cl])[Cl]` as the compound, how does the outcome read?
A: inactive

Q: Which outcome does the source give for `CC(C#N)CCC#N` (configuration not stated) here?
A: inactive

Q: For `C=CCc1ccc(OC)cc1`, which outcome is on record?
A: inactive

Q: For `N#CN=C(N)N`, which outcome is on record?
A: inactive

Q: Which AC50 does the source give for `COc1cc(OC)nc(NC(=O)NS(=O)(=O)c2ncccc2C(=O)N(C)C)n1` here?
A: 1.74 µM (active)

Q: Which outcome does the source give for `O=C/C=C/c1ccccc1` here?
A: inactive

Q: With `COP(=O)(OC)OC` as the compound, how does the outcome read?
A: inactive

Q: Which outcome does the source give for `O=C(NCO)NCO` here?
A: inactive

Q: For `O=C1CCCN1`, which outcome is on record?
A: inactive

Q: For `CCC[CH2][Sn]([CH2]CCC)([CH2]CCC)[O]C(=O)c1ccccc1`, which AC50 is on record?
A: 4.45 µM (active)

Q: Which outcome does the source give for `Cc1ccccc1C(=O)Nc1cccc(OC(C)C)c1` here?
A: inactive

Q: Which outcome does the source give for `COc1ccc(C=O)cc1` here?
A: inactive

Q: With `CCOC(=O)Nc1cccc(OC(=O)Nc2ccccc2)c1` as the compound, how does the outcome read?
A: inactive

Q: For `O=S(=O)(c1ccc(Cl)cc1)c1ccc(Cl)cc1`, which outcome is on record?
A: inactive

Q: With `C=C(C)C#N` as the compound, how does the outcome read?
A: inactive

Q: Which outcome does the source give for `CC1(C)Cc2cccc(O)c2O1` here?
A: inactive

Q: With `COP(=S)(OC)Oc1ccc(Sc2ccc(OP(=S)(OC)OC)cc2)cc1` as the compound, how does the outcome read?
A: inactive

Q: With `[O-][Cl+2]([O-])O` as the compound, how does the outcome read?
A: inactive

Q: With `BrCCBr` as the compound, how does the outcome read?
A: inactive

Q: Which outcome does the source give for `Cc1ccc(N)cc1Cl` here?
A: inactive

Q: For `O=C1C(Cl)=C(Cl)C(=O)c2ccccc21`, which outcome is on record?
A: inactive

Q: For `CC(=O)C=C(C)C`, which outcome is on record?
A: inactive

Q: Which outcome does the source give for `CCCCOCCOC(C)=O` here?
A: inactive

Q: For `CC(C)c1cccc(C(C)C)c1O`, which outcome is on record?
A: inactive

Q: With `Cl/C=C/Cl` as the compound, how does the outcome read?
A: inactive
